# PubChem BioAssay AID1345085 (National Center for Advancing Translational Sciences (NCATS), 2018)
# Inconclusive results are not listed. A call without a number means that no potency is given here. The source made the active and inactive calls. Calls come from the whole dose curve; as a rule, active = well fitted cell-killing curve with a large enough effect; inconclusive = small, poorly fitted or top-dose-only effect, or effect the other way; inactive = no such curve, though single readings can be large or run the other way.
# System: C33A
# Experiment: Confirmatory qHTS for gynecologic anti-cancer compounds from libraries of approved drugs and bioactive compounds; note: nearly all actives have a fitted effect of over 55% in size
# Conditions: gynecologic cancer cell panel viability, ATPlite luminescence, 48 h; series mostly up to 57.6 µM
# Outline: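 Cells (1,000/well) plated 16 h, then exposed 48 h at 37 °C to 11 concentrations (1:3) from 57.5 uM to 0.977 nM. Viability by ATPlite luminescence after 15 min; IC50 derived, with HEK 293T used for selectivity index.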
# Potency is the fitted concentration of half-maximal effect.
row,SMILES,Potency
1,COc1c(C)c2c(c(O)c1C/C=C(\C)CCC(=O)OCCN1CCOCC1)C(=O)OC2,2.73 µM (active)
2,NC(=O)Nc1cc(-c2cccc(F)c2)sc1C(=O)NC1CCCNC1 (stereo unspecified),0.485 µM (active)
3,Cn1c(=O)c(F)c(Nc2ccc(I)cc2F)c2c(=O)n(CC(O)CO)cnc21 (stereo unspecified),inactive
4,Cc1ccc(NC(=O)c2ccc(CN3CCN(C)CC3)cc2)cc1Nc1nccc(-c2cccnc2)n1,inactive
5,CCS(=O)(=O)c1cccc(-c2cc(C(=O)NC3CCN(C)CC3)c(C)c3[nH]c4ncc(C)cc4c23)c1,5.34 µM (active)
6,CC1=C(CO)C(=O)O[C@@H]([C@@H](C)[C@H]2CC[C@H]3[C@@H]4C[C@H]5O[C@]56[C@@H](O)C=CC(=O)[C@]6(C)[C@H]4CC[C@]23C)C1,2.11 µM (active)
7,CCc1cccc(CC)c1NC(=O)N1Cc2[nH]nc(NC(=O)c3ccc(N4CCN(C)CC4)cc3)c2C1,inactive
8,CCN(CC)CCCC(C)Nc1c2ccc(Cl)cc2nc2ccc(OC)cc12 (stereo unspecified),24.3 µM (active)
9,CN(C)CCC(CSc1ccccc1)Nc1ccc(S(=O)(=O)NC(=O)c2ccc(N3CCN(Cc4ccccc4-c4ccc(Cl)cc4)CC3)cc2)cc1[N+](=O)[O-] (stereo unspecified),inactive
10,C=CC(=O)Nc1cccc(Oc2nc(Nc3ccc(N4CCN(C)CC4)cc3)ncc2Cl)c1,24.3 µM (active)
11,Cc1ccc(C(=O)N(CCCN)C(c2oc3cc(Cl)ccc3c(=O)c2Cc2ccccc2)C(C)C)cc1 (stereo unspecified),0.769 µM (active)
12,Cc1[nH]c2ccccc2c1CCNCc1ccc(/C=C/C(=O)NO)cc1,0.243 µM (active)
13,CNc1nc(Nc2ccc(C(=O)N3CCOCC3)cc2OC)ncc1Cl,inactive
14,COC(C(=O)N1Cc2[nH]nc(NC(=O)c3ccc(N4CCN(C)CC4)cc3)c2C1)c1ccccc1 (stereo unspecified),inactive
15,COc1cc(N2CCC(N3CCN(C)CC3)CC2)ccc1Nc1ncc(Cl)c(Nc2ccccc2S(=O)(=O)C(C)C)n1,27.3 µM (active)
16,CC1(C)[C@@H](O)CC[C@]2(C)[C@H]3C(=O)C=C4[C@@H]5C[C@@](C)(C(=O)O)CC[C@]5(C)CC[C@@]4(C)[C@]3(C)CC[C@@H]12,inactive
17,Cc1ccc(C(=O)Nc2ccc(CN3CCN(C)CC3)c(C(F)(F)F)c2)cc1C#Cc1cnc2[nH]ncc2c1,17.2 µM (active)
18,CN[C@@H](C)C(=O)N[C@H]1CN(C(=O)CC(C)C)CC[C@H]2CC[C@@H](C(=O)NC(c3ccccc3)c3ccccc3)N2C1=O,inactive
19,CCCCN(CCCC)C(=O)CN1C[C@H](c2ccc3c(c2)OCO3)[C@@H](C(=O)O)[C@@H]1c1ccc(OC)cc1,inactive
20,COc1c(C)c2c(c(O)c1C/C=C(\C)CCC(=O)O)C(=O)OC2,inactive
21,COc1ccc(CCC(=O)c2c(O)cc(O[C@@H]3O[C@H](CO)[C@@H](O)[C@H](O)[C@H]3O[C@@H]3O[C@@H](C)[C@H](O)[C@@H](O)[C@H]3O)cc2O)cc1O,inactive
